This is an account of results in PubChem BioAssay AID602 (SRMLSC, 2007).

Screen size: about 85,000 compounds; about 35 (0.04%) were called active.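 How the source made its calls: active means viability drop by adding the cancer drug above about 55%, with treated viability meeting a 40% cutoff (limit read from the data); inactive means the rest, inconclusive results apart.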 Many of the other results were omitted from the sample, so actives are more common in it than they were.

By viability is commonly meant a per cent measure of how many cells are alive, often set against a control.

The assay can be described thus: reversal of MRP1-mediated doxorubicin resistance, primary screen, H69AR cells, doxorubicin co-treatment (AID 602).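 On differential viability (reversal): larger differential means the compound sensitizes cells more to doxorubicin.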 The settings on record: CellTiter-Glo, 72 h, at 10 µM; for differential viability (reversal): stronger effect = higher value. On the technique in general: Cellular ATP, detected with luciferase, serves as a proxy for viable cell number.
[1] abbreviates: H69AR cells + 2 uM doxorubicin, measured here: viability with 2 uM doxorubicin, stronger effect = lower value.
Where [2] appears, read: H69AR cells, measured here: cytotoxicity without doxorubicin.

As for `CSC1=NP(=S)(SC)N(C)c2nc3n(c21)CCC3` (stereo not given), the differential viability (reversal) (H69AR cells + 2 uM doxorubicin) is 57.9% (active). Besides, the viability reads like this: under setting [1], 27.2%; under setting [2], 85.1%.
On the same counts, the results for `CCN(N=Nc1nonc1OC)c1nonc1OC` are 9.43% (inactive), 86.2% and 95.7%.
With `CC(=O)NC(=O)NC(C)Cc1ccccc1` (stereo not given), the differential viability (reversal) (H69AR cells + 2 uM doxorubicin) was -9.72% (inactive). Moreover, the viability was found to be 96.7% under setting [1] and 87% under setting [2].
Take `Cn1c(O)c(C=NCCN2CCNCC2)c(=O)n(C)c1=O`: the differential viability (reversal) (H69AR cells + 2 uM doxorubicin) is 8.13% (inactive). Besides, the viability under setting [1] stood at 85.1% and the viability under setting [2] was found to be 93.2%.
For `CCOc1ccc(CN(CCCl)CCCl)cc1C(=O)OC` the same measures were -29% (inactive), 83.1% and 54.1%.
